Reference: PubChem BioAssay (NCATS)
Results filed as inconclusive are left out. Where a call stands in place of a potency, no number is given. Calls of active or inactive are those of the source. Unless noted, calls come from the whole dose curve; as a rule, active = well fitted curve in either direction with a large enough effect (not every such curve was filed as active); inconclusive = small, poorly fitted or top-dose-only effect, or another doubt; inactive = flat fitted curve, though single readings scatter.

The molecules below were run against Glucocorticoid receptor (Homo sapiens) (UniProt P04150) (assay: GR-EFC Redistribution (AID 451; calls by dose curve; note: potency is the fitted concentration of half-maximal effect)). Conditions: CHO-K1 GR-EFC translocation, beta-gal luminescence, 2 h.
Procedure, shortened: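 CHO-K1 cells stably expressing nuclear-localized β-gal enzyme acceptor and GR fused C-terminally to the enzyme donor fragment; ligand-driven nuclear translocation restores β-gal by complementation. Compounds titrated up to 46 uM final, 2 h at 37 °C; luminescence read.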

Sequence of Glucocorticoid receptor (Homo sapiens) (P04150 whole entry, looked up, the tested form may be a part): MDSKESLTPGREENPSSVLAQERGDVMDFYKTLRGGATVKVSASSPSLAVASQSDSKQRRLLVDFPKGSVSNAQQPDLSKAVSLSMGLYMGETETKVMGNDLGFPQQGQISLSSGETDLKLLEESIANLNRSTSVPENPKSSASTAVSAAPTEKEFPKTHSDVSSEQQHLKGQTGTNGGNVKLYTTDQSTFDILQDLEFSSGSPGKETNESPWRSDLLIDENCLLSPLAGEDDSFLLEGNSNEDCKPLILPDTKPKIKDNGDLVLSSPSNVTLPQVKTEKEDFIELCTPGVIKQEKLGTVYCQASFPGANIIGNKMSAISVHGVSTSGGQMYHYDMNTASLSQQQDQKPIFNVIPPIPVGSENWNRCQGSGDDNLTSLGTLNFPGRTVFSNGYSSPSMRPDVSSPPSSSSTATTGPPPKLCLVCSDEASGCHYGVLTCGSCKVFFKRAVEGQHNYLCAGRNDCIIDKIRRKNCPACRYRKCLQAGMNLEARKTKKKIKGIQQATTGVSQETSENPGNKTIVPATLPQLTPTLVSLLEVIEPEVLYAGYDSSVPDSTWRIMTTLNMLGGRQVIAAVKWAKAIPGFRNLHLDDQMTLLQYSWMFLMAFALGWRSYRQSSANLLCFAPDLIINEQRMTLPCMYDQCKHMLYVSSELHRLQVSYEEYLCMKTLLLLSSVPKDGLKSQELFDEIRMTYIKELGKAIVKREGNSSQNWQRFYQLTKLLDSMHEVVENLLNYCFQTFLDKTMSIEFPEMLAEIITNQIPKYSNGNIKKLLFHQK

SMILES | Potency
O=C(O)C[C@H](Cc1ccccc1Cl)C(=O)O | > 9.22 µM (inactive)
Cc1cc(Cl)nc(NC(=O)CSc2ccc(Cl)cc2)n1 | > 9.22 µM (inactive)
COc1ccc2c(=O)cc(-c3ccncc3)oc2c1OC | > 9.22 µM (inactive)
Cc1cc(Nc2ccc(N=Nc3ccc(O)c4ncccc34)cc2)nc(C)n1 | > 9.22 µM (inactive)
c1ccc2c(CC3NCCN3)cccc2c1 | > 9.22 µM (inactive)
NC([N-]/N=C/c1ccccn1)=[S]=[Fe].O=S(=O)(O)O | > 9.22 µM (inactive)
OCCCN=C1CCCCC1 | > 9.22 µM (inactive)
CC(CC(=O)O)(CC(=O)O)c1ccccc1 | > 9.22 µM (inactive)
c1ccc2c[n+](CCCC[n+]3ccc4ccccc4c3)ccc2c1 | > 9.22 µM (inactive)
CC(=O)O[C@H]1CC[C@@]2(C)C(=CC[C@@H]3[C@@H]4CC[C@H](c5cc(C(F)(F)F)n(C(C)=O)n5)[C@]4(C)CC[C@@H]32)C1 | > 9.22 µM (inactive)
CC1(C)COCN1COC1CCCCC1 | > 9.22 µM (inactive)
CN(C)Cc1cc(O)c(O)c(CN(C)C)c1 | > 9.22 µM (inactive)
Cn1c(=S)c2[nH]c(SCCCc3ccccc3)nc2n(C)c1=O | > 9.22 µM (inactive)
Cc1noc(NC(=O)Nc2ccccc2F)c1C#N | > 9.22 µM (inactive)
COc1cccc(Nc2ncc3ncc(=O)n(C4CC4)c3n2)c1 | > 46 µM (inactive)
Cc1nnc(S(=O)(=O)c2ccc(N=Nc3c(N)nc(N)nc3N)cc2)s1 | > 9.22 µM (inactive)
Cc1cc(SCC(=O)c2ccccc2)nc2ccccc12 | > 9.22 µM (inactive)
CC(CCC(=O)O)(c1ccc(O)cc1)c1ccc(O)cc1 | > 9.22 µM (inactive)
C[C@]12CC[C@H]3c4ccc(O)cc4CC[C@@H]3[C@H]1CC[C@@H]2OC(=O)CCc1ccccc1 | > 9.22 µM (inactive)

SMILES | Potency
C/C(=N/O)[C@@H]1C[C@H](CC(=O)O)C1(C)C | > 9.22 µM (inactive)
Nc1nc(N)c2[nH]c(CNc3ccc(C(=O)O)cc3)nc2n1 | > 9.22 µM (inactive)
Nc1nc(N)nc(CCCCc2nc(N)nc(N)n2)n1 | > 9.22 µM (inactive)
Cc1c(S(=O)(=O)O)ccc(N=Nc2c(O)c(C(=O)O)cc3ccccc23)c1Cl | > 9.22 µM (inactive)
NC(=O)NCCS[C@H]1CCCC[C@@H]1O | > 9.22 µM (inactive)
c1ccc2cc(NCNc3ccc4ccccc4c3)ccc2c1 | > 9.22 µM (inactive)
OC[C@@H]1O[C@@H](N2CCN([C@@H]3O[C@@H](CO)[C@@H](O)[C@H](O)[C@H]3O)CC2)[C@@H](O)[C@H](O)[C@H]1O | > 9.22 µM (inactive)
COc1cc(O)c2c(O)c3c(c4c2c1[C@@]1(C4)C(C)=CCCC1(C)C)[C@H](O)[C@@]1(O)CC(=O)C(C(N)=O)=C(O)[C@]1(O)C3=O | > 9.22 µM (inactive)
CC1=NN(c2ccccc2)C(=O)[C@@H]1N=Nc1ccc(S(N)(=O)=O)cc1 | > 9.22 µM (inactive)
O=C1Oc2ccccc2C(=O)/C1=C\N1C(=O)N/C(=C\c2ccccc2O)C1=O | > 9.22 µM (inactive)
Cc1ccc(N=Nc2c(O)c3ccccc3[nH]c2=O)c(S(=O)(=O)N(C)C)c1 | > 9.22 µM (inactive)
CCCCNN | > 9.22 µM (inactive)
COc1cccc2c1C(=N)c1c(O)c3c(c(O)c1C2=O)C[C@](O)(C(C)=O)C[C@@H]3O[C@H]1C[C@H](N)[C@@H](O)[C@H](C)O1 | > 9.22 µM (inactive)
CN(C)CCCN1c2ccc3ccccc3c2Sc2cccc(Cl)c21 | > 9.22 µM (inactive)
N=C1C=CC(=C(c2ccc(N)cc2)c2ccc(N)cc2)C=C1 | > 9.22 µM (inactive)
O=C(O)Cn1ccnc1[N+](=O)[O-] | > 9.22 µM (inactive)
C[C@@H]1CCCN(C[C@@H](O)CN2CCCc3ccccc32)C1 | > 9.22 µM (inactive)
NCCSCCC(=O)O | > 9.22 µM (inactive)
COc1ccc2c(c1)N(CC[C@H]1CCCCN1C)c1ccccc1S2 | > 9.22 µM (inactive)

What follows are molecules tested against Mitogen-activated protein kinase 10 (Mus musculus) (UniProt Q61831) (assay: JNK3 AlphaScreen Assay (AID 530;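 note: kinase came from lysate of stimulated human HepG2 cells; signal reports phosphorylation of biotinylated GST-cJun 1-79 at Ser73 with 10 µM ATP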)). Conditions: JNK3 lysate, c-Jun phosphorylation; series mostly up to 11.4 µM.
Procedure, shortened: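 Phosphorylation of biotinylated GST-cJun(1-79) at Ser73 is measured by AlphaScreen proximity luminescence. Enzyme is JNK3 in HepG2 lysates activated with interleukin-1beta and tumor necrosis factor alpha; ATP is 10 uM final.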

SMILES | Potency
O=C(O)C[C@H](Cc1ccccc1Cl)C(=O)O | inactive
Cc1cc(Cl)nc(NC(=O)CSc2ccc(Cl)cc2)n1 | inactive
COc1ccc2c(=O)cc(-c3ccncc3)oc2c1OC | inactive
Cc1cc(Nc2ccc(N=Nc3ccc(O)c4ncccc34)cc2)nc(C)n1 | inactive
c1ccc2c(CC3NCCN3)cccc2c1 | inactive
NC([N-]/N=C/c1ccccn1)=[S]=[Fe].O=S(=O)(O)O | inactive
OCCCN=C1CCCCC1 | inactive
CC(CC(=O)O)(CC(=O)O)c1ccccc1 | inactive
c1ccc2c[n+](CCCC[n+]3ccc4ccccc4c3)ccc2c1 | inactive
CC1CCN(CC[S-])CC1.O.O.[Cl][Pt] | inactive
CC(=O)O[C@H]1CC[C@@]2(C)C(=CC[C@@H]3[C@@H]4CC[C@H](c5cc(C(F)(F)F)n(C(C)=O)n5)[C@]4(C)CC[C@@H]32)C1 | inactive
CC1(C)COCN1COC1CCCCC1 | inactive
CN(C)Cc1cc(O)c(O)c(CN(C)C)c1 | inactive
Cn1c(=S)c2[nH]c(SCCCc3ccccc3)nc2n(C)c1=O | inactive
Cc1noc(NC(=O)Nc2ccccc2F)c1C#N | inactive
COc1cccc(Nc2ncc3ncc(=O)n(C4CC4)c3n2)c1 | inactive
Cc1nnc(S(=O)(=O)c2ccc(N=Nc3c(N)nc(N)nc3N)cc2)s1 | inactive
Cc1cc(SCC(=O)c2ccccc2)nc2ccccc12 | inactive
CC(CCC(=O)O)(c1ccc(O)cc1)c1ccc(O)cc1 | inactive

SMILES | Potency
C[C@]12CC[C@H]3c4ccc(O)cc4CC[C@@H]3[C@H]1CC[C@@H]2OC(=O)CCc1ccccc1 | inactive
C/C(=N/O)[C@@H]1C[C@H](CC(=O)O)C1(C)C | inactive
Nc1nc(N)c2[nH]c(CNc3ccc(C(=O)O)cc3)nc2n1 | inactive
Nc1nc(N)nc(CCCCc2nc(N)nc(N)n2)n1 | inactive
Cc1c(S(=O)(=O)O)ccc(N=Nc2c(O)c(C(=O)O)cc3ccccc23)c1Cl | inactive
NC(=O)NCCS[C@H]1CCCC[C@@H]1O | inactive
c1ccc2cc(NCNc3ccc4ccccc4c3)ccc2c1 | inactive
OC[C@@H]1O[C@@H](N2CCN([C@@H]3O[C@@H](CO)[C@@H](O)[C@H](O)[C@H]3O)CC2)[C@@H](O)[C@H](O)[C@H]1O | inactive
COc1cc(O)c2c(O)c3c(c4c2c1[C@@]1(C4)C(C)=CCCC1(C)C)[C@H](O)[C@@]1(O)CC(=O)C(C(N)=O)=C(O)[C@]1(O)C3=O | inactive
CC1=NN(c2ccccc2)C(=O)[C@@H]1N=Nc1ccc(S(N)(=O)=O)cc1 | inactive
O=C1Oc2ccccc2C(=O)/C1=C\N1C(=O)N/C(=C\c2ccccc2O)C1=O | inactive
Cc1ccc(N=Nc2c(O)c3ccccc3[nH]c2=O)c(S(=O)(=O)N(C)C)c1 | inactive
CCCCNN | inactive
CN(C)CCCN1c2ccc3ccccc3c2Sc2cccc(Cl)c21 | inactive
O=C(O)Cn1ccnc1[N+](=O)[O-] | inactive
C[C@@H]1CCCN(C[C@@H](O)CN2CCCc3ccccc32)C1 | inactive
NCCSCCC(=O)O | inactive
O=C(c1ccc([N+](=O)[O-])cc1)[C@@H](Br)[C@@H](Br)c1ccnc2ccccc12 | inactive
COc1ccc2c(c1)N(CC[C@H]1CCCCN1C)c1ccccc1S2 | inactive
